Source: PubChem
The list is not random: actives were taken first. Their share in the collection is about 5.7%.
HEK293 tox – qHTS of GLP-1 Receptor Inverse Agonists: Cytotox Screen; HEK293 cAMP-luciferase reporter cells, luminescence, 24 h; Potency, µM (doses to about 38.3 µM), inactives show at the top dose activity change, negative = inhibition, actives largely listed as inhibitors; 410,000 tested, 0.13% active; AID 624418, 2012;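 note: loss of luciferase light is scored as toxicity; potency is the fitted concentration of half-maximal effect; % is set by controls: 0 for no effect and ±100 for the full control effect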
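To flag toxic compounds, the library was rerun on cells for 24 hr at 37 deg C and 5% CO2. Viability-linked luminescence was captured 12 min after adding luciferase detection reagent.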
D3 ag – qHTS of D3 Dopamine Receptor Agonist: qHTS | D(3) dopamine receptor (Homo sapiens), P35462 | D3R DiscoveRx beta-arrestin cells, luminescence, 90 min | max activation, % | 410,000 tested, 0.58% active; in the data active = max activation above about 30%; note: 0% is about no effect
Target sequence (P35462 whole entry, looked up): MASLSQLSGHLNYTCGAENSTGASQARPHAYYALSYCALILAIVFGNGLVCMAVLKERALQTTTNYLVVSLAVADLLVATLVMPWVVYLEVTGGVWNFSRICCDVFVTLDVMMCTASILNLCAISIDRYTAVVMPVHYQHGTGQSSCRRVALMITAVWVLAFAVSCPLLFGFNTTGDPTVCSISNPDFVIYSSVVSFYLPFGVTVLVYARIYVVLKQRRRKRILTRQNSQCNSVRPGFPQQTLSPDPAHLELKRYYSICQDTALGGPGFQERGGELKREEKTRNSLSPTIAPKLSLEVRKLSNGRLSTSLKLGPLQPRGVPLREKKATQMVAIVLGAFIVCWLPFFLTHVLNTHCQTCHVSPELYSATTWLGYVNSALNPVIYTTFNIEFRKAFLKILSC
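Agonist mode: compounds and dopamine controls were applied to plated cells for 90 min at 37 degrees C after an overnight attachment at 1500 cells/well. Luminescent read-out followed 30 - 60 minutes at room temperature with DiscoveRx detection reagent.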
ClpP mod – qHTS Assay for Activators of ClpP. Potency, µM (series often up to 57.5 µM), for inactives: top-dose activity change, negative = active. ATP-dependent Clp protease proteolytic subunit (Bacillus subtilis (strain 168)), P80244. purified B. subtilis ClpP, FRET peptide cleavage, 20 min. 340,000 tested, 1.9% active; active = well fitted falling curve with a large enough effect; inconclusive = small, poorly fitted or top-dose-only effect; inactive = no such curve, though single readings can be large or run the other way; note: potency is the fitted concentration of half-maximal effect; the source files actives as falling curves though it sought activators and does not explain the sign; nearly all actives have a fitted effect of over 65% in size
Target sequence (P80244 whole entry, looked up): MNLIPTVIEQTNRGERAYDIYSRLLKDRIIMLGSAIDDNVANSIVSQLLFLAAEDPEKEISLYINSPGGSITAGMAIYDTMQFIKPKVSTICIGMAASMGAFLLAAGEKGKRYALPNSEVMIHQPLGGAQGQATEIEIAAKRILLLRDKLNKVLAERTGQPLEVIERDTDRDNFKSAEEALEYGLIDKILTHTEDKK
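ClpP 10 microg/mL final, pH 8 Tris/KCl buffer with BSA, glycerol, Tween-20; compound pinned in; FRET-FV substrate; RT 20 min; Ex320/Em430; ΔFRET vs ADEP 5.8 microM, DMSO, no enzyme.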
GLP-1R agonist – qHTS of GLP-1 Receptor Agonists | AID 624172, 2012 | HEK293 GLP-1R CRE-luciferase, luminescence, 4-6 h; cells express a hypersensitive GLP-1R form | 380,000 tested, 0.007% active | Glucagon-like peptide 1 receptor (Homo sapiens), P43220 | Potency, µM (titrated, usually from 45.6 µM), for inactives: top-dose activation, hits mostly activators; note: potency is the fitted concentration of half-maximal effect; % of control where 0% means no effect
D3 antag – qHTS of D3 Dopamine Receptor Antagonist: qHTS; D(3) dopamine receptor (Homo sapiens), P35462; D3R cells, DiscoveRx beta-arrestin luminescence, antagonist mode; hits give low values; max response, negative = inhibition, %; 360,000 tested, 2.5% active; AID 652054, 2013; in the data active = max response below about -50%; inconclusive = no clear call, values can overlap the other calls; note: % is set by controls: 0 for no effect and ±100 for the full control effect
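Cells plated overnight at 1500 cells/well, then exposed to library compounds with dopamine controls for 90 minutes at 37 degrees C. DiscoveRx reagent added for 30–60 minutes at room temperature; luminescence read, quantitative HTS format.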
GLP1R inv ag – qHTS of GLP-1 Receptor Inverse Agonists (Inhibition Mode); Glucagon-like peptide 1 receptor (Homo sapiens), P43220; HEK293 GLP-1R CRE-luciferase, luminescence, 24 h; GLP-1R form is constitutively active; Potency, µM (titrated, usually from 38.3 µM), for inactives: top-dose activity change, negative = inhibition, most hits filed as inhibitors; 410,000 tested, 1.6% active; AID 624417, 2012; note: potency is the fitted concentration of half-maximal effect; % is set by controls: 0 for no effect and ±100 for the full control effect; nearly all actives have a fitted effect of over 55% in size
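Stable HEK293 clone (constitutively active GLP-1R + cAMP-response luciferase); 200 cells/uL plated, 12 h pre-culture, compound 24 hr, 37 deg C/5% CO2; detection reagent 12 min RT; luminescence.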
The depositor's hits bear a star; ? = inconclusive; · = not tested or not shown; ! = a repeat was not active; [ ] = dose if it differs, or a comment. Unless noted, calls come from the whole dose curve; as a rule, active = well fitted curve in the direction sought with a large enough effect; inconclusive = small, poorly fitted or top-dose-only effect, or another doubt; inactive = no such curve, though single readings can be large; an effect the other way counts as inactive or inconclusive.

SMILES	HEK293 tox	D3 ag	ClpP mod	GLP-1R agonist	D3 antag	GLP1R inv ag
COc1cccc(NC(=O)c2cc(-c3ccccn3)nc3ccccc23)c1	?	12.8	12.4%	-12.6%	3.8	?
O=C(CCC1N=C2c3ccccc3N=C(SCc3cccc(F)c3)N2C1=O)NCc1ccc(F)cc1 (configuration not stated)	-2.4%	-15.0	4.0%	·	·	-5.8%
COc1ccc(C(C)(C)C)cc1S(=O)(=O)N1CCC(C(N)=O)CC1	-14.1%	-8.4	-11.5%	0.2%	-52.4*	0.0%
CCc1ccccc1NC(=S)N1CCN(c2cccc(OC)c2)CC1	7.1%	-2.5	10µM*	-3.4%	3.9	-27.9%
O=C(O)[C@@H]1Cc2c([nH]c3ccccc23)C2CCC(=O)N21 (some centres not stated)	4.0%	-5.7	-19.9%	-1.0%	-2.3	-3.5%
O=C(c1ccc(CSc2nc3ccncc3n2Cc2ccccc2F)cc1)N1CCCCC1	1.6%	-4.4	-1.1%	·	·	9.2%
Clc1ccc2c(c1)C1CC2CCN1Cc1ccccc1 (configuration not stated)	-1.3%	-50.8	-3.2%	-10.6%	?	-15.4%
CCOc1ccc(NS(=O)(=O)c2c(C)nc3sc(CC)nn3c2=O)cc1	1.4%	0.3	0.9%	11.0%	-52.6*	-14.4%
C/C(=N\Nc1nnc(C)c(=O)[nH]1)C(=O)O	3.3%	-42.4	-0.4%	-14.2%	-51.8*	-0.3%
Cc1nc(SCC(=O)Nc2ccc3c(c2)OCCO3)nc(C)c1C	7.1%[0.307 µM]	-7.7	20µM*	8.2%	-11.0	14.7%[0.307 µM]
Brc1ccc2nc(-c3ccco3)c(CC3CCCCC3)n2c1	-0.6%	-19.0	-3.3%	-3.8%	0.0	-5.7%
CCOC(=O)C1Cn2c(nc3c(c2=O)C2(CCCC2)Cc2ccccc2-3)S1 (configuration not stated)	-4.5%	-2.8	28.2µM*	-6.6%	-21.3	?
CCOc1ccc(S(=O)(=O)N2CCN(c3ccccc3)CC2)cc1C(N)=O	-2.0%	-8.6	1.9%	·	·	4.6%
O=C1CCCc2c1cc(C(=O)O)c(=O)n2-c1ccccc1	-3.2%	-6.3	·	0.6%	12.7	13.1%
COC(=O)c1ccc(NC(=O)c2cn(-c3ccccc3)nc2-c2ccncc2)cc1	2.1%	-13.4	104.1%	7.2%	-67.2*	?
CC12CCC3C(CCC4CC(O)CCC43C)C1CC(O)C2 (configuration not stated)	-2.1%	30.7*	·	13.0%	82.3	8.1%
COc1cc(OC)c(OC)cc1CN1CCCC(C(=O)c2ccc3c(c2)OCO3)C1 (configuration not stated)	-20.3%	-17.5	-12.8%	-4.7%	-93.2*	-20.4%
CCN(C(=O)Cn1c(SCC(=O)Nc2ccc(OC)cc2)nc2ccccc21)c1cccc(C)c1	6.1%	-23.9	-3.8%	·	·	-14.2%
Fc1ccc(CN2CCC(Cc3ccccc3)CC2)cc1F	15.9%	-17.3	-1.9%	-6.2%	?	-22.2%
Cc1ccc(NC(=O)Cn2nc(N3CCN(c4ccccc4)CC3)ccc2=O)cc1F	-5.8%	-9.1	0.4%	·	·	?
NS(=O)(=O)c1cccc(NC(=O)CSc2nc3ccc(Cl)cc3[nH]2)c1	-2.0%[0.307 µM]	0.8	14.1µM*	4.9%	?	20.7%[0.307 µM]
Cc1c(C(=O)NCCSCc2c(F)cccc2Cl)cnn1-c1ccc(Cl)cc1	0.0%	4.8	·	17.3%	-1.1	10µM*
CNC(=O)C[C@@H](N)C(=O)N[C@@H](C(=O)N[C@@H]1C(=O)N2[C@@H]1SC(C)(C)[C@@H]2C(=O)O)c1ccc(O)cc1	·	-12.3	·	-0.9%	·	·
NC(=O)C1CCN(C(=S)c2cccs2)CC1	-14.6%	-2.1	-1.6%	-5.2%	?	-11.5%
CCOC(=O)c1cnc(SCC(=O)c2ccc(C)cc2)nc1N	17.9%	-2.7	-5.3%	0.2%	-6.7	-2.4%
SMILES	HEK293 tox	D3 ag	ClpP mod	GLP-1R agonist	D3 antag	GLP1R inv ag
Cc1nnc2c(N3CCN(c4ccccc4F)CC3)nc3ccc(C(=O)c4ccccc4)cc3n12	-12.3%	8.7	0.5%	·	·	13.4%
Cc1cc(Br)cn2c(Cc3ccccc3)c(-c3cccc(Br)c3)nc12	3.8%	-11.6	-4.4%	-0.5%	-50.7*	?
Cc1ccccc1C(OCCN(C)C)c1ccccc1 (configuration not stated)	-8.7%	·	0.2%	-0.5%	-53.4*	-13.4%
CCn1c(-c2ccc(F)cc2)n[nH]c1=S	?	-5.9	-3.6%	3.0%	-88.0*	-6.3%
CCN(CC)S(=O)(=O)c1cc(NC(=O)C2CCN(c3ncnc4sc(C)c(C)c34)CC2)ccc1Cl	-4.2%	1.9	?	-22.8%	2.9	2.51µM*
Cc1ccc(CSCC(=O)N2CCN(c3ccccc3F)CC2)cc1	-0.8%	0.0	-1.8%	·	·	?
Cc1ccc(S(=O)(=O)c2cn(C)c3cc(N4CCOCC4)c(F)cc3c2=O)cc1	-13.1%	3.0	-22.7%	3.6%	2.9	11.0%
Cc1cc(NC(=O)CCS(=O)(=O)c2cc(Br)cc3c2N(C(=O)C2CC2)CC3)ccc1Br	6.2%	0.6	-1.7%	·	·	2.2%
CN(C)c1nc(Nc2ccc(F)cc2)nc(Oc2ccc(F)cc2)n1	5.1%	0.4	1.0%	8.4%	6.1	?
O=C(NC1CCN(Cc2ccccc2)CC1)c1[nH]c(C(F)(F)F)nc1-c1ccccc1	-9.0%	-15.2	-1.0%	-3.6%	-85.4*!	-10.9%
S=C(c1ccc(Br)cc1)N1CCCC1	10.8%	5.8	25.1µM*	4.6%	9.3	-23.6%
CCOC(=O)c1ccc(NC(=O)C(CC)Sc2nnc3c4ccccc4n(C)c3n2)cc1 (configuration not stated)	1.1%	13.7	0.5%	·	·	11.3%
COc1ccc(S(=O)(=O)Nc2ccccn2)cc1	-7.9%	1.7	·	7.0%	5.9	0.9%
COc1ccc([N+](=O)[O-])c(S(=O)(=O)c2ccccc2)n1	?	-44.8	0.7%	-4.9%	-75.6*	?
Cc1cc(C(=O)CSc2nc3ccc(Cl)cc3[nH]2)c(C)n1C	-13.6%	33.2*	-5.0%	-7.2%	-6.4	19.4%
CC1CCc2c(C(=O)NCCN3CCOCC3)csc2C1 (configuration not stated)	4.6%	-7.6	-1.7%	5.6%	-11.1	0.0%
